# Screening results from PubChem BioAssay.
# Cycloheximide cs: affects cycloheximide protein synthesis inhibition readout, counter-screen; cell reporter, cycloheximide protein synthesis inhibition counterscreen; max response, %; hit rate 12% among 300,000; AID 2314; in the data active = max response mostly above about 13%, no sharp cut-off; inactive = mostly below about 14%; also: read at 38.3 µM for the half of the compounds with a filed dose; 0% is about no effect
# LASV entry inh: blocks Lassa virus binding to or entry into cells. Lassa virus pseudotype entry inhibition, cell reporter. Potency, µM (titrated, usually from 37.9 µM), inactives show at the highest dose activity change, negative = inhibition, usual class: inhibitors. hit rate 1.2% among 300,000. AID 540256; calls by dose curve; tested in HEK293 cells; also: potency is read from the fitted curve at half-maximal effect; % is scaled to controls: 0 for no effect and ±100 for the full control effect; nearly all actives have a fitted effect of over 50% in size
# Shiga inhibitor: blocks Shiga toxin action in Vero cells. Vero cells, Shiga toxin protein synthesis inhibition reporter. hit rate 9.2% among 290,000. inhibition, % at 38.7 µM. AID 2315; in the data active = inhibition mostly above about 28%, no sharp cut-off; inactive = mostly below about 43%; also: 0% is about no effect
# Pf growth 48h: P. falciparum growth inhibition at 48 hours (one generation). P. falciparum luciferase growth in erythrocytes, 48 h. Potency, µM (highest dose often 28.7 µM), inactives show at the highest dose activity change, negative = inhibition, actives largely listed as inhibitors. hit rate 5.9% among 310,000. AID 504832; also: potency is read from the fitted curve at half-maximal effect; % is scaled to controls: 0 for no effect and ±100 for the full control effect
#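 Compounds are pin-transferred into medium, infected erythrocytes (2% hematocrit, 0.1% parasitemia final) are added, and plates sit one parasite generation at 37 C in 5% CO2. Detection reagent is then added and luminescence measured.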
# Marburg entry inh: blocks Marburg virus binding to or entry into cells; Potency, µM (doses to about 37.8 µM), for the others: at the top dose activity change, negative = inhibition, most hits filed as inhibitors; Marburg virus pseudotyped entry inhibition, cell reporter; hit rate 1.8% among 300,000; AID 540276; calls by dose curve; tested in HEK293 cells; also: potency is read from the fitted curve at half-maximal effect; % is scaled to controls: 0 for no effect and ±100 for the full control effect
# Pf growth 96h: P. falciparum growth inhibition at 96 hours | P. falciparum luciferase reporter growth, 96 h | Potency, µM (doses to about 28.7 µM), without a hit: top-dose activity change, negative = inhibition, most hits filed as inhibitors | hit rate 6.9% among 320,000; also: potency is read from the fitted curve at half-maximal effect; % is scaled to controls: 0 for no effect and ±100 for the full control effect
#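 Erythrocytes infected with luciferase-expressing P. falciparum were dispensed at 2% hematocrit and 0.05% parasitemia (final), then incubated with compounds 96 hours at 37 C in 5% CO2. Luminescence after detection reagent addition reported growth.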
# Starred values were filed as active, the others as inactive; i = inactive; ? = inconclusive; / = no result shown; ! = a repeat was not active; [ ] = dose if it differs, or a comment. Most compounds without a hit are left out; they make up all but 19% or so of the library. Unless noted, calls follow the shape of the dose curve; as a rule, active = well fitted inhibition curve with a large enough effect; inconclusive = small, poorly fitted or top-dose-only effect, or another doubt; inactive = no such curve, though single readings can be large or run the other way.
SMILES,Cycloheximide cs,LASV entry inh,Shiga inhibitor,Pf growth 48h,Marburg entry inh,Pf growth 96h
Cc1ccc2nc3sc(C(=O)NCc4ccco4)c(N)c3cc2c1,23*,?,68*,311%,-24%,219%
Cc1c(C(=O)N2CCC(C(N)=O)CC2)oc2ccc(Br)cc12,/,2%,/,4%,0%[46.1 µM],69%
N#Cc1ccc(/C=N/NC(=S)Nc2ccc(S(=O)(=O)N3CCOCC3)cc2)cc1,-2,-26%,-4,?,30%[46.1 µM],?
O=C(N/N=C/c1ccccc1F)c1cccc2ccccc12,21,/,40*,82%,/,0%
S=C(N/N=C/c1ccco1)NC1CC2CCC1C2 (stereo unspecified),44*,23%,73*,/,?,5.2µM*
O=C(N/N=C1\CCCc2ccccc21)c1cccc([N+](=O)[O-])c1,10,-7%,33,/,4%,13%
O=C(N/N=C1/CCCc2ccccc21)C(c1ccccc1)c1ccccc1,1,2%,61*,?,?,?
O=C(/C=C/c1ccco1)c1ccccc1O,33*,7%,59*,26%,19%[46.1 µM],-6%
C[C@@H]1CC2=CCCC2[C@]2(O1)C(=O)Nc1cccc(Br)c12 (stereo partly specified),/,/,/,/,1%[14.2 µM],/
O=C(Nc1cnc2ccccc2c1)N1CCCCC1,51*,-13%,82*,435%,?,-25%
COc1cccc(NC(=O)c2ccccc2-c2nc(-c3ccc(Cl)cc3)no2)c1,59*,4%,62*,?,7%,?
CCCCNC(=O)CCn1c(=O)c2ccccc2n(CC(=O)NCCc2ccc(OC)c(OC)c2)c1=O,1,/,-15,10%,/,-13%
COc1ccc(-c2noc(-c3ccccc3C(=O)NCc3ccco3)n2)cc1,15*,-14%,17,50%,?,1%[5.75 µM]
Cc1ccccc1NC(=O)C1CCN(S(=O)(=O)c2ccc3c(c2)NC(=O)C(C)S3)CC1 (stereo unspecified),10,-9%[46.1 µM],7,?,-5%[46.1 µM],?
CC(C)(C)c1ccc(NC(=O)CCNC(=O)c2ccco2)cc1,19*,11%,33,25%,12%,13%
O=C(NCc1ccco1)Nc1ccc([N+](=O)[O-])cc1,26*!,/,24,7%,/,69%
O=P(O)(c1ccccc1)c1ccccc1O,-3,8%,8,2%,1%[46.1 µM],12µM*
CC(C)NC(=S)N/N=C/c1ccc(N2CCOCC2)cc1,12,/,-7,19%,/,55%
CCOC(=O)N1CCC(N2CCCC(C(=O)c3cc(C)c(OC)c(C)c3)C2)CC1 (stereo unspecified),1,/,17,?,/,-16%
COc1ccc(O)c(C(=O)c2cnc3c(c2)c(C)nn3C)c1,-3,-14%,-4,?,7%[46.1 µM],?
C/C=C(/C)C(=O)O[C@H]1C(C)=C2[C@H]([C@@H]1OC(=O)CCCCCCC)[C@@](C)(OC(C)=O)C[C@H](OC(=O)CCC)[C@@]1(O)[C@H]2OC(=O)[C@@]1(C)O,-5,0.33µM*,-14,/,0.15µM*,/
O=C(c1cnc2ccc3ccccc3c2c1)c1cc(F)ccc1O,46*,/,69*,3.7µM*,/,?
Cn1c(=O)oc2cc(S(=O)(=O)NCCC(=O)N3CCN(c4ccccc4F)CC3)ccc21,4,/,-11,?,/,32%
O=C1CC(N2CCC(c3nc4ccccc4o3)CC2)C(=O)N1c1ccc(Cl)c(C(F)(F)F)c1 (stereo unspecified),3,-18%,7,-10%,8%,/
Cc1ccc(C(=O)/C=C/C(=O)c2ccc(C)cc2)cc1,16,-19%,41,i,?,-3%
COc1ccc(CC(=O)N2CCC(Nc3nc4ccccc4n3Cc3ccc(F)cc3)CC2)cc1,-5,1%,-4,4.1µM*,-4%,9.3µM*
O=C(Nc1nccs1)c1ccc(NC(=O)c2ccco2)cc1,47*,?,86*,148%,14%,?
O=C(O)CCc1ccc(-c2ccccc2)n1NC(=O)c1cccs1,-1,11%[46.1 µM],4,21%,?,?
C[C@]12c3[nH]c4cc(-c5ccco5)ccc4c3CCN1C(=O)[C@@H](CC(=O)NCCC1=CCCCC1)C[C@@H]2C(=O)N1CCCCC1,/,/,/,/,0%,/
